# Rows were chosen to be rich in hits. Some 0.47% of all compounds tested hit in one or more screens of this group.
# AID inhibitor: Primary qHTS assay for inhibitors of Activation Induced Cytidine Deaminase (AID): AID signal | Single-stranded DNA cytosine deaminase (Homo sapiens), Q9GZX7 | Potency, µM (doses to about 115 µM), actives largely listed as inhibitors | AID 1347428, 2020 | AID deamination FRET fluorescence, UDG-coupled, 4 h | 91,000 compounds, 0.32% hits; note: nearly all actives have a fitted effect of over 25% in size
# Target sequence (Q9GZX7 whole entry, looked up): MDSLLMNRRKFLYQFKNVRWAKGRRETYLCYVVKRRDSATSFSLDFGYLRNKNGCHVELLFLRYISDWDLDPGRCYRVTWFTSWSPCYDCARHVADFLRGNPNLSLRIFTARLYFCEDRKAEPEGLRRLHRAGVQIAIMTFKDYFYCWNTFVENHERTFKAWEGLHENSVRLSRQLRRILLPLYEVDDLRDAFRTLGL
# UDG counter: Primary qHTS assay for inhibitors of Activation Induced Cytidine Deaminase (AID): UDG Counterscreen signal; FRET deamination/UDG coupled assay, UDG read, 4 h; Uracil-DNA glycosylase; Potency, µM (series often up to 115 µM), without a hit: at the highest dose activity change, negative = inhibition, actives largely listed as inhibitors; 91,000 compounds, 0.14% hits; note: nearly all actives have a fitted effect of over 65% in size
# * hit, by the source's call; i = inactive; ? = inconclusive; [ ] = remark or other dose. Calls come from the whole dose curve; as a rule, active = well fitted curve in the direction sought with a large enough effect; inconclusive = small, poorly fitted or top-dose-only effect, or another doubt; inactive = no such curve, though single readings can be large; an effect the other way counts as inactive or inconclusive. % is set by controls: 0 for no effect and ±100 for the full control effect; potency is the fitted concentration of half-maximal effect.
SMILES,AID inhibitor,UDG counter
CC(=O)N1CCc2c(sc3nc(SCC(C)C)n(-c4ccc(F)c(Cl)c4)c(=O)c23)C1,i,0.4%
c1ccc(-c2noc(CSc3nnnn3C3CCCCC3)n2)cc1,i,89.1µM*
Cc1nc2c(C(=O)NCc3ccccc3)cnn2c(C)c1Cc1ccc(F)cc1,?,-22.3%
COc1ccc(-c2cc(C)no2)cc1S(=O)(=O)N1CCCC(C)C1 (stereo not given),i,-9.4%
CCOC(=O)C1=C(C)NC(=O)NC1c1cn(-c2ccccc2)nc1-c1ccc(OC(C)C)cc1 (stereo not given),28.2µM*,-3.9%
ClCC(Cl)C[n+]1cccc2ccccc21 (stereo not given),i,-7.1%
COc1ccc(-c2noc(CSc3nnc(C)n3-c3ccc(C)cc3)n2)cc1OC,i,?
CS(=O)(=O)N1CCCC(C(=O)Nc2ccc(SC3CCCC3)cc2)C1 (stereo not given),i,10.5%
CCOc1ccc(Nc2cc(C)nc3ccc(Cl)cc23)cc1,i,-2.1%
CC1=C(C(=O)Nc2ccc(C)cc2Cl)C2(CCCCCC2)OC1=O,i,-19.0%
CCN1c2cc(C)ccc2-n2cccc2C12CCN(C(=O)Nc1cc(OC)c(OC)c(OC)c1)CC2,?,89.1µM*
Cc1cc(-n2c(C)nc3ccccc3c2=O)ccc1NC(=O)c1ccccc1[N+](=O)[O-],i,-14.2%
Brc1c(Br)c(Br)c2n[nH]nc2c1Br,39.8µM*,7.3%
COc1ccc(-c2noc(N3CCC(C(=O)N(C)c4cc(Cl)ccc4OC)CC3)n2)cc1,79.4µM*,-13.7%
O=C(CSc1nnc(-c2ccccc2)n1-c1ccc(Cl)cc1)Nc1ccc2cn[nH]c2c1,i,1.7%
Cc1ccc2c(c1)C(=O)C(=O)N2Cc1ccc(OCCC(C)C)cc1,i,-1.2%
COCCNC(=O)c1ccc2c(c1)N(Cc1c(F)cccc1Cl)C(=O)c1ccccc1S2,i,-11.3%
COc1cc(NC(=O)CC(c2ccc(C)cc2)N2Cc3ccccc3C2=O)cc(OC)c1 (stereo not given),44.7µM*,-23.6%
COc1ccc(N2CCN(C(=O)c3cc4c(-c5ccccc5F)nn(C)c4s3)CC2)cc1,?,-10.5%
O=C(Nc1c(Cl)cccc1Cl)c1cc(-c2ccc3c(c2)OCO3)on1,i,4.5%
CCOC(=O)N1CCN(S(=O)(=O)N2CCCC(C(=O)NCc3ccc(OC)cc3OC)C2)CC1 (stereo not given),i,2.5%
CCOC(=O)c1c(C)oc2nc(C)nc(NCc3ccc(Cl)cc3)c12,i,8.1%
COc1ccc(NC(=O)Cn2c(=O)oc3cc(S(=O)(=O)N4CCCC4)ccc32)cc1OC,i,-9.6%
COc1ccc(CCNC(=O)Cn2c(=O)c3cccn3c3ccc(F)cc32)cc1OC,79.4µM*,7.7%[57.5 µM]
Cc1ccc(C(=O)Nc2c(NCc3ccccc3)c3ccccc3oc2=O)cc1,i,4.0%
SMILES,AID inhibitor,UDG counter
O=C1CC(c2nc3ccccc3n2CCCCOc2ccccc2)CN1c1ccccc1Cl (stereo not given),?,89.1µM*
CC(C)(C)OC(=O)N1CCC(c2c(C(=O)NCCc3ccccc3)cnn2-c2ccc(F)cc2F)CC1,?,50.8%
CC1CCCCN1S(=O)(=O)c1cc2c3c(c1)CC(=O)N3CCC2 (stereo not given),?,89.1µM*
Cc1cc(-c2nn3c(-c4cc(F)ccc4F)nnc3s2)n(C)n1,i,-2.3%
COc1cc(OC)c(NC(c2nnc(-c3ccccc3)o2)c2ccc(F)cc2Cl)cc1Cl (stereo not given),i,-7.7%
CCCCN(CCCC)CCNC(=O)c1cn(CC)c2ccc(S(=O)(=O)N3CCc4ccccc4C3)cc2c1=O,28.2µM*,?
CC1CC1C(=O)Nc1cc(C(C)(C)C)ccc1O (stereo not given),i,-11.9%
CC(=O)c1ccc(N2CCN(C(=O)C3CCN(S(=O)(=O)c4c(C)noc4/C=C/c4ccc(C)cc4)CC3)CC2)cc1,i,0.9%
CCOC(=O)CNC(=O)CC(c1cc(OC)c(OC)c(OC)c1)N1Cc2ccccc2C1=O (stereo not given),i,8.0%
COc1ccccc1N1CCN(CCCNC(=O)c2cnn(-c3ccc(C)c(C)c3)c2C2CCN(C(=O)OC(C)(C)C)CC2)CC1,50.1µM*,11.9%
COC(=O)c1ccc(Cn2c(=O)cc(C)c3c(C)nn(C)c32)cc1,?,-8.2%
CCOCCCNC(=O)Cn1cc2c(n1)-c1c(oc(C(=O)N3CCCC3)c1C)CC2,79.4µM*,?
COc1ccccc1Nc1nn2c(=O)c3ccc(C(=O)NCc4cccs4)cc3nc2s1,i,-6.8%
CCCCOc1ccc(C(=O)N(Cc2ccc(C(C)C)cc2)C2CCS(=O)(=O)C2)cc1 (stereo not given),25.1µM*,-9.8%
